Compound activity from PubChem BioAssay.
D3 ag: D3 dopamine receptor (human) agonism. P35462. D3R DiscoveRx beta-arrestin cells, luminescence, 90 min. max activation, %. 410,000 compounds, 0.58% hits. AID 652048; in the data active means max activation above about 30%; further: 0% is about no effect
Target sequence (P35462 whole entry, looked up): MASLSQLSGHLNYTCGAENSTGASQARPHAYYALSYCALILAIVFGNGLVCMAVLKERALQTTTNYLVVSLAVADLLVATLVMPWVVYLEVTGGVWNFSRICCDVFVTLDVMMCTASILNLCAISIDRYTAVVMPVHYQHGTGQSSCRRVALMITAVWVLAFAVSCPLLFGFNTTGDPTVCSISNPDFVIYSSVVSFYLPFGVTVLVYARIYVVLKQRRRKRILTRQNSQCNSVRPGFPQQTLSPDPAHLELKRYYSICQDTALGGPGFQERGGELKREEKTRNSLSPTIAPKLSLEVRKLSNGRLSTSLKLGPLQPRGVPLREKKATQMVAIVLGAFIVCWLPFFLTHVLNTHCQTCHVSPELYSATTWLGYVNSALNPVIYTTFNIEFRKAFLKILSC
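Agonist-mode cell screen: cells plated at 1500/well and incubated overnight at 37 °C, then exposed to library compounds for 90 min at 37 °C. Detection reagent was added for 30–60 min at room temperature, and luminescence was read.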
D3 antag: antagonists of human D3 dopamine receptor | 360,000 compounds, 2.5% hits | max response, negative = inhibition, % | AID 652054 | P35462 | D3R cells, DiscoveRx beta-arrestin luminescence, antagonist mode; hits give low values; in the data active means max response below about -50%; inconclusive means no clear call, values can overlap the other calls; further: on the % scale 0 is the no-effect control and ±100 the full control effect
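Cells plated overnight at 1500 cells/well, then exposed to library compounds with dopamine controls for 90 minutes at 37 degrees C. DiscoveRx reagent added for 30–60 minutes at room temperature; luminescence read, quantitative HTS format.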
GRP78 ERSR act: ER stress response induction in glioma; U87-MG GRP78 promoter luciferase reporter, 16 h; Potency, µM, for inactives: at the top dose activation, hits mostly activators; 420,000 compounds, 0.02% hits; AID 602332; further: potency means the concentration at half of the fitted maximal effect; series mostly up to about 76 µM; % of control where 0% means no effect; nearly all actives have a fitted effect of over 35% in size
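Stably transfected U87-MG glioma cells carrying a GRP78-based luciferase sensor; 16 h compound incubation. Luminescence end-point read 10 min after Bright-Glo addition at room temperature.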
Nrf2 ARE act: activators of Nrf2 (ARE) signaling. AREc32 ARE-luciferase reporter (MCF7-derived line), luminescence, 24 h. Potency, µM (series often up to 46.1 µM), for inactives: at the highest dose activation, actives largely listed as activators. 410,000 compounds, 0.31% hits; further: potency means the concentration at half of the fitted maximal effect; % of control where 0% means no effect; nearly all actives have a fitted effect of over 65% in size
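AREc32 cells carrying an ARE-driven firefly luciferase, 1000 cells/well in OPTI-MEM with 5% FBS, dosed after overnight attachment and incubated 24 hr at 37 deg C. Steady-Glo luminescence read after 30 min at RT.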
* = called active by the depositor; u = inconclusive; x = not tested or not shown. Compounds with a hit are over-represented: about 3% of the library has one in this group of screens. Unless noted, the call rests on the fitted dose curve; in most records, active means well fitted curve in the direction sought with a large enough effect; inconclusive means small, poorly fitted or top-dose-only effect, or another doubt; inactive means no such curve, though single readings can be large; an effect the other way counts as inactive or inconclusive.

SMILES | D3 ag | D3 antag | GRP78 ERSR act | Nrf2 ARE act
COc1ccc(CN2C(=O)NC(=O)/C(=C/c3ccc([N+](=O)[O-])s3)C2=O)cc1 | 18 | -2 | -2% | 7%
CC(=O)[C@@]1(O)CC[C@H]2[C@@H]3CCC4=CC(=O)CC[C@]4(C)C3(F)[C@@H](O)C[C@@]21C (stereo partly drawn) | 4 | x | x | x
CCCN1CCO[C@@H]2c3cc(O)ccc3OC[C@@H]21 | x | x | -1% | x
O=C1NC(=O)N(Cc2ccc(F)cc2)C(=O)/C1=C\c1ccc([N+](=O)[O-])s1 | -13 | -55* | -5% | 15%
CC(C)N1CCOC(c2ccc(O)c(O)c2)C1 (stereo not drawn) | 95* | 19 | -1% | 0%
COc1ccc(CC(=O)N2CCN(C)CC2)cc1OC | -3 | -71* | -4% | -1%
CN(C)C1CSSSC1 | x | x | -2% | x
COC(=O)[C@]12CCC(C)(C)C[C@H]1[C@H]1C(=O)C=C3[C@@]4(C)C=C(C#N)C(=O)C(C)(C)[C@@H]4CC[C@@]3(C)[C@]1(C)CC2 | -20 | x | x | x
Oc1c(Br)cc(Br)cc1CN1CCN(Cc2ccccc2)CC1 | -3 | u | 5% | 4%
CC(=O)Nc1c2sscc-2n(C)c1=O | x | x | -11% | x
CC(=O)O[C@H]1C[C@H](O[C@H]2[C@@H](O)C[C@H](O[C@H]3[C@@H](O)C[C@H](O[C@H]4CC[C@@]5(C)[C@H](CC[C@@H]6[C@@H]5C[C@@H](O)[C@]5(C)[C@@H](C7=CC(=O)OC7)CC[C@]65O)C4)O[C@@H]3C)O[C@@H]2C)O[C@H](C)[C@H]1O[C@@H]1O[C@H](CO)[C@@H](O)[C@H](O)[C@H]1O | 3 | x | x | x
O=c1[nH]c(=O)n(C2CCCCCC2)c(O)c1C=NC1CCN(Cc2ccccc2)CC1 | -15 | -58* | -6% | 0%
CCOC(=O)c1cccc(C2=C(CNC(=O)c3ccc([N+](=O)[O-])cc3)[C@H]3CC[C@@H](C2)N3Cc2ccccc2)c1 | -17 | -98* | -4% | -1%
CC1(C)S[C@@H]2[C@H](N3C(=O)C(c4ccccc4)NC3(C)C)C(=O)N2[C@H]1C(=O)O (stereo partly drawn) | -25 | x | x | x
COc1ccccc1N1CCN(Cc2cccc(OC)c2O)CC1 | -10 | -101* | 0% | -1%
C[S@@](=O)CCCCN=C=S | x | x | -8% | x
Oc1ccc2c(c1)[C@@]13CCCCC1[C@@H](C2)N(CC1CCC1)CC3 (stereo partly drawn) | x | x | -8% | x
CO/C=C(/C(=O)OC)c1ccccc1Oc1cc(Oc2ccccc2C#N)ncn1 | 22 | x | -3% | x
C[N+](C)(C)CC1CCCC(C[N+](C)(C)C)C1=O (stereo not drawn) | -9 | -26 | -14% | 11µM*
CCC1OC2(C)C(O)C(/C=C/C=C/C=C/c3oc(=O)cc(OC)c3C)OC1(C)C2OC(C)=O (stereo not drawn) | x | x | 0% | x
CSc1ncc(CN2CCCC(C(=O)c3sccc3C)C2)cn1 (stereo not drawn) | -19 | -25 | -2% | 5%
CN1CCN(c2cc([N+](=O)[O-])ccc2Cl)CC1 | -17 | -99* | -5% | -1%
COC(=O)C1=C(c2ccc(S(C)(=O)=O)cc2)C[C@@H]2CC[C@H]1N2C(=O)N1CCC(O)CC1 | 33* | 17 | -5% | 1%
Cc1[nH]c2ccc(OC(F)(F)F)cc2c1CCNCc1cccc([N+](=O)[O-])c1 | -19 | -64* | -8% | 3%
CC1(C)CC/C(=C\c2ccc(Cl)cc2)C1(O)Cn1cncn1 (stereo not drawn) | x | x | -3% | x
SMILES | D3 ag | D3 antag | GRP78 ERSR act | Nrf2 ARE act
O=C(CNS(=O)(=O)c1ccc(Br)s1)N1CCC2(CC1)OCCO2 | 9 | -55* | u | 4%
CCOC(=O)[C@]12Cc3cc(C)ccc3[C@H]1N(C1CCCCC1)C(=O)c1cc(OC)ccc12 | -10 | -64* | x | -3%
COc1ccc(OC)c([C@@H](O)[C@H](C)NC(C)(C)C)c1 | 14 | 19 | -2% | 0%
O=[N+]([O-])c1ccc(CN2CC=C(c3ccccc3)CC2)cc1 | -16 | -55* | -3% | 0%
O=C(CCN1CCN(CCO)CC1)N1c2ccccc2Sc2ccc(C(F)(F)F)cc21 | -34 | -74* | -4% | 11%
NC(=O)c1ccc(OCCC(O)N2CC=C(c3ccc(F)cc3)CC2)cc1 (stereo not drawn) | -26 | -57* | 0% | 3%
O=C(c1ccc2c(c1)OCO2)C1CCCN(Cc2c(F)cccc2Cl)C1 (stereo not drawn) | -12 | u | -6% | 0%
Clc1cccc(N2CCNCC2)c1 | -76 | -76* | -2% | 0%
Cc1cnc2c(C(=O)O)c(Cl)ccc2c1 | x | x | -2% | x
CSc1ncc(CN2CCCC(C(=O)c3ccccc3SC)C2)cn1 (stereo not drawn) | -17 | -19 | 9% | -2%
COc1ccccc1N1CCN(Cc2ccccc2F)CC1 | -9 | -92* | -2% | 0%
C[C@]12CC[C@H]3[C@@H](CCC4=CC(=O)CC[C@@]43C)[C@@H]1CC[C@@H]2OC(=O)CCc1ccccc1 | 10 | x | x | x
COc1ccccc1CN1CCCCC1c1cccnc1 (stereo not drawn) | 33* | -9 | -1% | -1%
Cc1ccc(CN2CCCC(C(=O)c3sccc3C)C2)o1 (stereo not drawn) | -24 | -52* | -2% | 5%
CN1CC=C(c2c[nH]c3ccccc23)CC1 | -16 | -85* | 0% | 0%
CCCN1CC[C@@H]2c3cc(O)ccc3CC[C@@H]21 | 51* | 10 | -3% | -1%
CC(C)Oc1ccc(CC2(CCc3ccncc3)C(=O)NC(=O)NC2=O)cc1 | 33* | 2 | -5% | 2%
O=C(CN1CCOCC1)c1cccc2ccccc12 | -7 | -55* | 1% | 0%
CCOc1ccc(C2C(C#N)=C(N)Oc3c2c(=O)oc2ccccc32)cc1 (stereo not drawn) | 1 | -1 | -5% | 0%
O=C(CN1CC=C(c2ccccc2)CC1)Nc1cc(Cl)ccc1Cl | -7 | 3 | -2% | 3%
C[C@@H]1[C@@H]2Cc3ccc(O)cc3[C@@]1(C)CCN2CCc1ccccc1 | -23 | x | x | x
O=c1[nH]c2ccccc2n1CCCN1CCC(n2c(=O)[nH]c3cc(Cl)ccc32)CC1 | -90 | -103* | -3% | 7%
C=CCC1=C(C)C(OC(=O)C2C(C=C(C)C)C2(C)C)CC1=O (stereo not drawn) | -11 | x | -3% | x
COc1ccc(OC)c(C(O)C2CCCCN2)c1 (stereo not drawn) | -12 | -61* | -2% | 0%
CNC(C)Cc1ccc2c(c1)OCO2 (stereo not drawn) | -16 | x | -3% | x
SMILES | D3 ag | D3 antag | GRP78 ERSR act | Nrf2 ARE act
CC(N)Cc1c[nH]c2ccc(Cl)cc12 (stereo not drawn) | 5 | 21 | 0% | 3%
Nc1c(C(=O)NCCCc2ccccc2)c2nc3ccccc3nc2n1Cc1cccs1 | 35* | 23 | 3% | 2%
C[N+]1(C)[C@@H]2CC[C@H]1CC(OC(=O)C(c1ccccc1)c1ccccc1)C2 (stereo partly drawn) | 4 | 8 | -4% | -1%
Cc1cccc(C(=O)Nc2nnc(SCC(=O)NCc3ccco3)s2)c1 | 3 | -4 | 3% | 3.2µM*
O=C(c1ccc(CNS(=O)(=O)c2ccc(Br)cc2)cc1)N1CCC2(CC1)OCCO2 | 3 | 0 | -1% | -1%
O=C1/C(=C/c2ccc(N(CCCl)CCCl)cc2)Cc2ccccc21 | x | x | 0% | x
COc1cc(C)c(CNCCc2c[nH]c3ccccc23)cc1C | -17 | 11 | -6% | -3%
NCCc1c[nH]c2ccccc12 | -38 | u | 1% | 6%
O=C(c1ccccc1)c1ccc(N=Nc2c(O)[nH]c(=O)[nH]c2=O)cc1 | -9 | u | 0% | u
CC(C)(C)c1ccc(O)c(CN2CCN(c3ccccc3)CC2)c1 | -7 | -71* | -3% | 0%
